Test results: PubChem BioAssay AID540333 (Southern Research Specialized Biocontainment Screening …, 2011)
Out of some 10,000 compounds screened, about 320 (3.2%) were called active. The list comes from a sample in which actives are over-represented; it also holds similar structures and randomly drawn compounds. Values without a mark were called inactive. No stated cut-off is given here; in the data, active means CPE inhibition mostly above about 9.1% (no sharp cut-off); inactive means mostly below about 7.2%.

assay: antivirals protecting cells from dengue CPE – CPE readout, HTS (AID 540333); settings: Dengue virus CPE inhibition in host cells, at 20 µM; hits give high values

| Compound | CPE inhibition |
| --- | --- |
| O=C(Nc1ccc(F)cc1F)c1cc2ncc(CCCl)cn2n1 | 0.045% |
| CCc1ccc(OC(C)c2nnc(SCC(=O)Nc3ncccc3C)n2C)cc1 (stereo not drawn) | 0.355% |
| Cc1ccccc1C(=O)NCCCCc1ccccc1 | 0.125% |
| O=C(CN1C2=NCCCN2c2ccccc21)c1cccc(Br)c1 | 4% |
| CC(C)C[C@@]12C(=O)N(c3cccc(F)c3)C(=O)N1[C@H](c1ccc(Br)cc1)[C@@H]1C(=O)N(C(C)(C)C)C(=O)[C@@H]12 | 52.3% (active) |
| Cn1c2ccccc2c(=O)c2c(=O)n(-c3ccccc3)c(C3CCCCC3)nc21 | 9.13% (active) |
| Cc1cc(-c2n[nH]c(=S)n2/N=C/c2ccccc2[N+](=O)[O-])n[nH]1 | 0.73% |
| COC(=O)c1c(NC(=O)COC(=O)[C@@H](NS(=O)(=O)c2ccccc2)C(C)C)sc2c1CCC2 | 24% (active) |
| O=C1CN(C(=O)COC(=O)/C=C/c2ccc(OC(F)F)cc2)c2ccccc2N1 | inactive |
| S=C(NCCc1ccccc1)NC1CC1 | inactive |
| COc1cccc(/C=C(/C#N)c2ccc(F)cc2)c1OCc1cccc(C(=O)O)c1 | inactive |
| CC(C)(C)c1ccc(-c2ccc3c(c2)S(=O)(=O)c2ccccc2C3=O)cc1 | 2.16% |
| COc1ccc(COc2ccccc2C(=O)NCc2ccccc2)cc1F | 1.67% |
| O=C(CSCc1ccc([N+](=O)[O-])cc1)NC1CC1 | 2.12% |
| O=C(c1cccc(S(=O)(=O)N2CCc3ccccc3C2)c1)N1CCN(c2ccccc2)CC1 | 3% |
| O=C1C=C(c2ccccc2)C[C@@H](c2ccc3c(c2)OCO3)C1 | 0.36% |
| N#CC1=C(N)Oc2cc(O)c(C=Nc3ccccc3)cc2C1c1ccccc1 (stereo not drawn) | 5.12% |
| Cc1ccc(-c2[nH]nc3c2C(C)C(C#N)=C(N)O3)cc1 (stereo not drawn) | inactive |
| O=[N+]([O-])c1cccc(N/N=C/c2cccc3ccccc23)c1 | 0.555% |
| Cc1cccc(NC(=O)CN2C(=O)N/C(=C/c3cc(C)n(-c4ccncc4)c3C)C2=O)c1 | inactive |
| O=C(CN1C(=O)/C(=C\C=C\c2ccccc2)SC1=S)Nc1ccc(F)cc1 | 1.02% |
| CCOc1ccc(NC(=O)CNC(=O)COc2ccccc2)cc1 | 0.38% |
| Cc1ccc(NC(=O)Cc2ccc(Cl)c(Cl)c2)cc1S(=O)(=O)N(C)C | 11.7% (active) |
| O=C(Nc1nc(-c2ccc(Cl)cc2)cs1)NC1CCCCC1 | 20.3% (active) |
| COc1ccc2c(c1)[C@H]1[C@H](CO2)[C@H](c2ccccc2)[C@]2(C)C(=O)Nc3cc(OC)c(OC)cc3C(=O)N12 | 2% |
| CCOC(=O)C(C)(C)N(Cc1ccccc1C)S(=O)(=O)c1ccc(Cl)c([N+](=O)[O-])c1 | 7.12% |
| CON1C(=O)C(=O)N(OC)C2CCCCCC21 (stereo not drawn) | 0.76% |
| CCOc1ccc(Br)cc1CSC(=N)N | 13.3% (active) |
